Records with an inconclusive call do not appear. Activity calls are given as the source filed them. Calls come from the whole dose curve; as a rule, active = well fitted inhibition curve with a large enough effect; inconclusive = small, poorly fitted or top-dose-only effect; inactive = flat fitted curve, though single readings scatter.
Key:
[1] = qHTS profiling for inhibitors of Plasmodium falciparum proliferation (AID 504749);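 note: 0% = DMSO vehicle and full inhibition = artemisinin control; nearly all actives have a fitted effect of over 60% in size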; details: P. falciparum in erythrocytes, SYBR Green DNA, 72 h, at 28.7 µM (top of the series)
Procedure, shortened: (§1)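 In a 72 h erythrocytic culture (37 C, humidified, 5% CO2) at 2.5% hematocrit and 0.3% starting parasitemia, compounds were tested; SYBR Green I in detergent lysis buffer stained parasite DNA overnight.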

[2] = test system: 3D7; assay: as above; details: P. falciparum in erythrocytes, SYBR Green DNA, 72 h; series mostly up to 28.7 µM
Procedure, shortened: as §1

[3] = test system: 7G8; assay: as above; details: P. falciparum in erythrocytes, SYBR Green DNA, 72 h; series mostly up to 28.7 µM
Procedure, shortened: as §1

[4] = test system: AA1029; assay: as above; details: P. falciparum in erythrocytes, SYBR Green DNA, 72 h; series mostly up to 28.7 µM
Procedure, shortened: as §1

[5] = test system: AS120; assay: as above; details: P. falciparum in erythrocytes, SYBR Green DNA, 72 h; series mostly up to 28.7 µM
Procedure, shortened: as §1

[6] = test system: ATS189; assay: as above; details: P. falciparum in erythrocytes, SYBR Green DNA, 72 h; series mostly up to 28.7 µM
Procedure, shortened: as §1

[7] = test system: ATS95; assay: as above; details: P. falciparum in erythrocytes, SYBR Green DNA, 72 h; series mostly up to 28.7 µM
Procedure, shortened: as §1

[8] = test system: C2A; assay: as above; details: P. falciparum in erythrocytes, SYBR Green DNA, 72 h; series mostly up to 28.7 µM
Procedure, shortened: as §1

[9] = test system: CP185; assay: as above; details: P. falciparum in erythrocytes, SYBR Green DNA, 72 h; series mostly up to 28.7 µM
Procedure, shortened: as §1

[10] = test system: CP191; assay: as above; details: P. falciparum in erythrocytes, SYBR Green DNA, 72 h; series mostly up to 28.7 µM
Procedure, shortened: as §1

[11] = test system: CP192; assay: as above; details: P. falciparum in erythrocytes, SYBR Green DNA, 72 h; series mostly up to 28.7 µM
Procedure, shortened: as §1

[12] = test system: CP194; assay: as above; details: P. falciparum in erythrocytes, SYBR Green DNA, 72 h; series mostly up to 28.7 µM
Procedure, shortened: as §1

[13] = test system: CP201; assay: as above; details: P. falciparum in erythrocytes, SYBR Green DNA, 72 h; series mostly up to 28.7 µM
Procedure, shortened: as §1

[14] = test system: CP203; assay: as above; details: P. falciparum in erythrocytes, SYBR Green DNA, 72 h; series mostly up to 28.7 µM
Procedure, shortened: as §1

[15] = test system: CP211; assay: as above; details: P. falciparum in erythrocytes, SYBR Green DNA, 72 h; series mostly up to 28.7 µM
Procedure, shortened: as §1

[16] = test system: CP215; assay: as above; details: P. falciparum in erythrocytes, SYBR Green DNA, 72 h; series mostly up to 28.7 µM
Procedure, shortened: as §1

[17] = test system: CP217; assay: as above; details: P. falciparum in erythrocytes, SYBR Green DNA, 72 h; series mostly up to 28.7 µM
Procedure, shortened: as §1

[18] = test system: CP237; assay: as above; details: P. falciparum in erythrocytes, SYBR Green DNA, 72 h; series mostly up to 28.7 µM
Procedure, shortened: as §1

[19] = test system: CP238; assay: as above; details: P. falciparum in erythrocytes, SYBR Green DNA, 72 h; series mostly up to 28.7 µM
Procedure, shortened: as §1

[20] = test system: CP247; assay: as above; details: P. falciparum in erythrocytes, SYBR Green DNA, 72 h; series mostly up to 28.7 µM
Procedure, shortened: as §1

CC(/C=C/C=C(\C)C(=O)O[C@@H]1O[C@H](CO[C@@H]2O[C@H](CO)[C@@H](O)[C@H](O)[C@H]2O)[C@@H](O)[C@H](O)[C@H]1O)=C\C=C\C=C(C)\C=C\C=C(/C)C(=O)O[C@@H]1O[C@H](CO[C@@H]2O[C@H](CO)[C@@H](O)[C@H](O)[C@H]2O)[C@@H](O)[C@H](O)[C@H]1O
inactive: activity, negative = inhibition ([1]; parasite line A) 7.84% | activity, negative = inhibition ([1]; parasite line B) -1.1% | Potency [2] | Potency [3] | Potency [4] | Potency [5] | Potency [6] | Potency [7] | Potency [8] | Potency [9] | Potency [10] | Potency [11] | Potency [12] | Potency [13] | Potency [14] | Potency [15] | Potency [16] | Potency [17] | Potency [18] | Potency [19] | Potency [20]

CCCCCCCCCCCCCCCCCC(=O)OCC(C)O (configuration not stated)
inactive: activity, negative = inhibition ([1]; parasite line A) 4.03% | activity, negative = inhibition ([1]; parasite line B) -12.1% | Potency [2] | Potency [3] | Potency [4] | Potency [5] | Potency [6] | Potency [7] | Potency [8] | Potency [9] | Potency [10] | Potency [11] | Potency [12] | Potency [13] | Potency [14] | Potency [15] | Potency [16] | Potency [17] | Potency [18] | Potency [19] | Potency [20]

CN1c2c(nc(N)[nH]c2=O)NCC1CNc1ccc(C(=O)NC(CCC(=O)O)C(=O)O)cc1 (configuration not stated)
inactive: activity, negative = inhibition ([1]; parasite line A) 2.92% | activity, negative = inhibition ([1]; parasite line B) -8.81% | Potency [2] | Potency [3] | Potency [4] | Potency [5] | Potency [6] | Potency [7] | Potency [8] | Potency [9] | Potency [10] | Potency [11] | Potency [12] | Potency [13] | Potency [14] | Potency [15] | Potency [16] | Potency [17] | Potency [18] | Potency [19] | Potency [20]

Cc1nc(NS(=O)(=O)c2ccc(N)cc2)nc(C)c1Br
inactive: activity, negative = inhibition ([1]; parasite line A) 7.52% | activity, negative = inhibition ([1]; parasite line B) -0.222% | Potency [2] | Potency [3] | Potency [4] | Potency [5] | Potency [6] | Potency [7] | Potency [8] | Potency [9] | Potency [10] | Potency [11] | Potency [12] | Potency [13] | Potency [14] | Potency [15] | Potency [16] | Potency [17] | Potency [18] | Potency [19] | Potency [20]

CC1CC(O)CC(C)(C)C1 (configuration not stated)
inactive: activity, negative = inhibition ([1]; parasite line A) -1.2% | activity, negative = inhibition ([1]; parasite line B) 7.51% | Potency [2] | Potency [3] | Potency [4] | Potency [5] | Potency [6] | Potency [7] | Potency [8] | Potency [9] | Potency [10] | Potency [11] | Potency [12] | Potency [13] | Potency [14] | Potency [15] | Potency [16] | Potency [17] | Potency [18] | Potency [19] | Potency [20]

Nc1nccs1
inactive: activity, negative = inhibition ([1]; parasite line A) 12.4% | activity, negative = inhibition ([1]; parasite line B) 11.4% | Potency [2] | Potency [3] | Potency [4] | Potency [5] | Potency [6] | Potency [7] | Potency [8] | Potency [9] | Potency [10] | Potency [11] | Potency [12] | Potency [13] | Potency [14] | Potency [15] | Potency [16] | Potency [17] | Potency [18] | Potency [19] | Potency [20]

CCN(CC)C(=O)c1cccnc1
inactive: activity, negative = inhibition ([1]; parasite line A) 10.9% | activity, negative = inhibition ([1]; parasite line B) 11.6% | Potency [2] | Potency [3] | Potency [4] | Potency [5] | Potency [6] | Potency [7] | Potency [8] | Potency [9] | Potency [10] | Potency [11] | Potency [12] | Potency [13] | Potency [14] | Potency [15] | Potency [16] | Potency [17] | Potency [18] | Potency [19] | Potency [20]

Cc1c(Cl)cccc1Nc1ncccc1C(=O)O
inactive: activity, negative = inhibition ([1]; parasite line A) 15.4% | activity, negative = inhibition ([1]; parasite line B) 7.39% | Potency [2] | Potency [3] | Potency [4] | Potency [5] | Potency [6] | Potency [7] | Potency [8] | Potency [9] | Potency [10] | Potency [11] | Potency [12] | Potency [13] | Potency [14] | Potency [15] | Potency [16] | Potency [17] | Potency [18] | Potency [19] | Potency [20]

O=C(O)CCCC/C=C(\c1ccccc1)c1cccnc1
inactive: activity, negative = inhibition ([1]; parasite line A) 3.33% | activity, negative = inhibition ([1]; parasite line B) 8.41% | Potency [2] | Potency [3] | Potency [4] | Potency [5] | Potency [6] | Potency [7] | Potency [8] | Potency [9] | Potency [10] | Potency [11] | Potency [12] | Potency [13] | Potency [14] | Potency [15] | Potency [16] | Potency [17] | Potency [18] | Potency [19] | Potency [20]

O=C1CCC(=O)N1CO
inactive: activity, negative = inhibition ([1]; parasite line A) -2.35% | activity, negative = inhibition ([1]; parasite line B) 7.84% | Potency [2] | Potency [3] | Potency [4] | Potency [5] | Potency [6] | Potency [7] | Potency [8] | Potency [9] | Potency [10] | Potency [11] | Potency [12] | Potency [13] | Potency [14] | Potency [15] | Potency [16] | Potency [17] | Potency [18] | Potency [19] | Potency [20]

CCC(O)c1ccccc1 (configuration not stated)
inactive: activity, negative = inhibition ([1]; parasite line A) 5.27% | activity, negative = inhibition ([1]; parasite line B) 8.76% | Potency [2] | Potency [3] | Potency [4] | Potency [5] | Potency [6] | Potency [7] | Potency [8] | Potency [9] | Potency [10] | Potency [11] | Potency [12] | Potency [13] | Potency [14] | Potency [15] | Potency [16] | Potency [17] | Potency [18] | Potency [19] | Potency [20]

CN(Cc1ccccc1)Cc1ccccc1
inactive: activity, negative = inhibition ([1]; parasite line A) 9.08% | activity, negative = inhibition ([1]; parasite line B) -0.726% | Potency [2] | Potency [3] | Potency [4] | Potency [5] | Potency [6] | Potency [7] | Potency [8] | Potency [9] | Potency [10] | Potency [11] | Potency [12] | Potency [13] | Potency [14] | Potency [15] | Potency [16] | Potency [17] | Potency [18] | Potency [19] | Potency [20]

From PubChem BioAssay (NCATS)
